Reference: PubChem BioAssay (NCI)
This is part of a sample that, as a whole, favours compounds with a hit. Of some 83,000 tested, about 20% had one in any assay.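 In brief: 96-well plates, 48 h treatment, single concentration, percent growth endpoint.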 A number with no mark means an inactive call. Activity calls are given as the source filed them. How the source made its calls: active means growth percent below 10; inactive means the rest.

Legend:
Experiment in all cases: NCI-60 one-dose screen, 48 h (100 = growth as untreated, 0 = no growth, -100 = all killed)
Details in all cases: 10 µM unless noted
DU-145 prostate = tested on: DU-145 prostate
K-562 leukemia = tested on: K-562 leukemia
MALME-3M melanoma = tested on: MALME-3M melanoma
MDA-MB-231 breast = tested on: MDA-MB-231 breast
RXF 393 renal = tested on: RXF 393 renal
SF-268 CNS = tested on: SF-268 CNS
SF-295 CNS = tested on: SF-295 CNS
UACC-257 melanoma = tested on: UACC-257 melanoma
M14 melanoma = tested on: M14 melanoma
HCT-15 colon = tested on: HCT-15 colon
HT29 colon = tested on: HT29 colon
SNB-75 CNS = tested on: SNB-75 CNS
SNB-19 CNS = tested on: SNB-19 CNS
U251 CNS = tested on: U251 CNS
PC-3 prostate = tested on: PC-3 prostate
SK-MEL-5 melanoma = tested on: SK-MEL-5 melanoma
UACC-62 melanoma = tested on: UACC-62 melanoma
LOX IMVI melanoma = tested on: LOX IMVI melanoma
SK-MEL-28 melanoma = tested on: SK-MEL-28 melanoma

Compound	growth (DU-145 prostate)	growth (K-562 leukemia)	growth (MALME-3M melanoma)	growth (MDA-MB-231 breast)	growth (RXF 393 renal)	growth (SF-268 CNS)	growth (SF-295 CNS)	growth (UACC-257 melanoma)	growth (M14 melanoma)	growth (HCT-15 colon)	growth (HT29 colon)	growth (SNB-75 CNS)	growth (SNB-19 CNS)	growth (U251 CNS)	growth (PC-3 prostate)	growth (SK-MEL-5 melanoma)	growth (UACC-62 melanoma)	growth (LOX IMVI melanoma)	growth (SK-MEL-28 melanoma)
COc1ccc(C(=O)/C=C/c2c(Cl)c3c(c(OC)c2Cl)OCC(=O)N3)cc1	18.7%	3.42% (active)	66.8%	34.9%	36.3%	29.9%	32.1%	50%	17.7%	20.1%	7.82% (active)	37%	59.6%	17%	52.1%	21.2%	46.7%	-36.1% (active)	48.2%
Cc1[nH]n(-c2ccccc2)c2nc3nncc3c(-c3ccc(Cl)cc3)c12	103%	95.8%	132%	106%	107%	98.9%	105%	101%	114%	94.1%	79.7%	104%	100%	99.2%	73.1%	104%	91.5%	89%	104%
O=C(CN1CCOCC1)Nc1ccc(Cn2nnc3c2C(=O)c2nnn(Cc4ccc(NC(=O)CN5CCOCC5)cc4)c2C3=O)cc1	-76.7% (active)	0.148% (active)	-81.6% (active)	-9.32% (active)	-18.7% (active)	-5.75% (active)	-44.9% (active)	-95.2% (active)	-90.4% (active)	70.8%	-37.3% (active)	-87.4% (active)	-15% (active)	-92.1% (active)	5.89% (active)	-86.9% (active)	-77.3% (active)	-25.1% (active)	-34.6% (active)
O=C(CN1CCN(c2cc3c(cc2F)c(=O)c(C(=O)O)cn3C2CC2)CC1)Nc1nc(-c2ccc(Cl)cc2)cs1	32%	25.3%	31.6%	24.6%	23.3%	29.7%	10.8%	7.83% (active)	27.5%	15.7%	10.4%	32.6%	22.5%	8.26% (active)	17.7%	10.4%	20.1%	-42.4% (active)	42.6%
CS(=O)CCCCCN=C=S (stereo unspecified)	9.76% (active)	-0.259% (active)	-11.5% (active)	9.17% (active)	-34.7% (active)	8.94% (active)	51%	-6.89% (active)	8.73% (active)	-16.9% (active)	-13.3% (active)	29.5%	28%	9.01% (active)	32.4%	12.1%	-8.14% (active)	-38.7% (active)	6.92% (active)
CC(=O)C1=C(O)C=C2Oc3c(C(=O)/C=C/c4ccccc4)c(O)c(C)c(O)c3[C@]2(C)C1=O	57%	24.9%	74.2%	61.2%	62.9%	35.2%	19.5%	44.5%	36.1%	25.3%	32.6%	87.1%	21.6%	7.84% (active)	24.2%	10.1%	32.9%	41.4%	43.1%
CCOC(=O)C(Cc1cc(I)c(O)c(I)c1)NC(=O)c1ccccc1 (stereo unspecified)	109%	97.1%	99.5%	102%	99.1%	102%	101%	92.7%	99.3%	98.6%	99.9%	94.5%	99.3%	33.6%	99.1%	100%	92.2%	103%	101%
COc1ccc(-c2csc(NC(=O)CN3CCN(c4cc5c(cc4F)c(=O)c(C(=O)O)cn5C4CC4)CC3)n2)cc1	30.2%	19%	15.4%	11.9%	18.7%	29.2%	-4.67% (active)	-13.4% (active)	20.3%	14.6%	4.05% (active)	11.7%	16.4%	7.92% (active)	11.2%	-24.6% (active)	12.1%	-80% (active)	39.4%
CC/C=C\C[C@H](F)C/C=C1/C(=O)C=C[C@@H]1C/C=C\CCCC(=O)OC	25.7%	-5.83% (active)	-13.6% (active)	3.26% (active)	-45.5% (active)	26%	4.48% (active)	-0.592% (active)	1.2% (active)	-32.8% (active)	-31% (active)	61.9%	34%	1.8% (active)	12.9%	-81.8% (active)	-49.4% (active)	-49.7% (active)	9.64% (active)
